Experimental data as given in PubChem BioAssay (EPA / NIEHS).
Inconclusive results are not listed. Activity calls are given as the source filed them. The calls were made as follows: active = hit-call score of the fitted dose curve at least 0.9, where 1 is the maximum; inconclusive = response in the unintended direction; inactive = score below 0.9.

Columns and labels:
[1] = biological target: human Peroxisome Proliferator-activated Receptor delta (PPARd), PPARD (gene 5467) (UniProt Q03181); experiment: ATG_PPARd_TRANS: Attagene TRANS-FACTORIAL HepG2 Assay for human Peroxisome Proliferator-activated Receptor delta (PPARd) (AID 2283002)
Chain of human Peroxisome Proliferator-activated Receptor delta (PPARd), PPARD (gene 5467) (Q03181 whole entry, looked up, the tested form may be a part): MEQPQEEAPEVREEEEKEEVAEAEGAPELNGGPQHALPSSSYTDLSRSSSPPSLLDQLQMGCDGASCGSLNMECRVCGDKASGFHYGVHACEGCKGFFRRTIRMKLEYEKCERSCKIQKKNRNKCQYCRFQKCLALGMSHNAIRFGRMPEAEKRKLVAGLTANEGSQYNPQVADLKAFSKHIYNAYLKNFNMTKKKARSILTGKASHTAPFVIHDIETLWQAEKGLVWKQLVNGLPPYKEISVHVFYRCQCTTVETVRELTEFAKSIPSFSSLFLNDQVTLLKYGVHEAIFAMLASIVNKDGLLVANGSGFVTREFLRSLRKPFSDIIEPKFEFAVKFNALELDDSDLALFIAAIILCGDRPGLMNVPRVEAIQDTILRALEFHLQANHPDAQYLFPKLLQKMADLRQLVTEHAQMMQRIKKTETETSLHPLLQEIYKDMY
Outline: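 Read-out is induced reporter mRNA, quantified by RT-PCR with fluorescent labelling and capillary electrophoresis after 24 h dosing. Cells are HepG2 transiently carrying multiple GAL4-UAS reporter units driven by exogenous NR-GAL4 chimeras; DMSO serves as baseline.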

[2] = biological target: Retinoic acid receptor alpha (Homo sapiens) (UniProt P10276); experiment: ATG_RARa_TRANS: Attagene TRANS-FACTORIAL HepG2 Assay for human Retinoic Acid Receptor alpha (RARa) (AID 2283005)
Chain of Retinoic acid receptor alpha (Homo sapiens) (P10276 whole entry, looked up, the tested form may be a part): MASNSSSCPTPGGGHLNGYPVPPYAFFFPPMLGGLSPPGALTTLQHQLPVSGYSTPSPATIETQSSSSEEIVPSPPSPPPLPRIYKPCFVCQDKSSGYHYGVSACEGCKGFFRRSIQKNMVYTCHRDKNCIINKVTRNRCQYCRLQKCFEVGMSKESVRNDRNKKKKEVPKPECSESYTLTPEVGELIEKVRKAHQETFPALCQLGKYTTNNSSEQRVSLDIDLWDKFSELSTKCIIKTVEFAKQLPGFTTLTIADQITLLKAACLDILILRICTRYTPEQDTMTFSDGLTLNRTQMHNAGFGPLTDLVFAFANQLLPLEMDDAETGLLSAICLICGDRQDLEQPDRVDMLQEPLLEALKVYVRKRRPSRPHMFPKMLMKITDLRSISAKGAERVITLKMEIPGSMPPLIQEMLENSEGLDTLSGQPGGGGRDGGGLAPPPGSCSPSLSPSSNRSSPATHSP
Outline: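 Reporter transcripts, measured by RT-PCR with fluorescent labeling and capillary electrophoresis after 24 h dosing, reflect activity of an exogenous human RARa–GAL4 fusion in transiently transfected HepG2. Fitted for increase relative to DMSO.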

[3] = biological target: Peroxisome proliferator-activated receptor gamma (Homo sapiens) (UniProt P37231); experiment: ATG_PPARg_TRANS: Attagene TRANS-FACTORIAL HepG2 Assay for human Peroxisome Proliferator-activated Receptor-gamma (PPARg) (AID 2283007)
Chain of Peroxisome proliferator-activated receptor gamma (Homo sapiens) (P37231 whole entry, looked up): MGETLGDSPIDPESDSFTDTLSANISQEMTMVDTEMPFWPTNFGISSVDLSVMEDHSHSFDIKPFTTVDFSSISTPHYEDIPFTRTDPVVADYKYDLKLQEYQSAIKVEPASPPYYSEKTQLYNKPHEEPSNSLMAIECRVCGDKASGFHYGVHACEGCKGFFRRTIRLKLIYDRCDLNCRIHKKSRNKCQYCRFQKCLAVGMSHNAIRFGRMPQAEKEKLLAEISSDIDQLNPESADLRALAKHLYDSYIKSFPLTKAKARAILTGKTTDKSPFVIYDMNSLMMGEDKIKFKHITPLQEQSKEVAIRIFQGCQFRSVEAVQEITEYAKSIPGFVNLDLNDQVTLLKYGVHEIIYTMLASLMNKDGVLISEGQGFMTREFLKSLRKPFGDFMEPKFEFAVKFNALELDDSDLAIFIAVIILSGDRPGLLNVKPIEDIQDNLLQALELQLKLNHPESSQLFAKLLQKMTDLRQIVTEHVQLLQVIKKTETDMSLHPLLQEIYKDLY
Outline: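 Human hepatoma HepG2, transient MRTU transfection, 24 h treatment. mRNA reporter signal by RT-PCR plus capillary electrophoresis, fluorescence detection; fitted for increase over DMSO negative control.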

[4] = biological target: Nuclear receptor subfamily 1 group I member 2 (Homo sapiens) (UniProt O75469); experiment: ATG_PXR_TRANS: Attagene TRANS-FACTORIAL HepG2 Assay for human Pregnane X Receptor (PXR) (AID 2283008)
Chain of Nuclear receptor subfamily 1 group I member 2 (Homo sapiens) (O75469 whole entry, looked up, the tested form may be a part): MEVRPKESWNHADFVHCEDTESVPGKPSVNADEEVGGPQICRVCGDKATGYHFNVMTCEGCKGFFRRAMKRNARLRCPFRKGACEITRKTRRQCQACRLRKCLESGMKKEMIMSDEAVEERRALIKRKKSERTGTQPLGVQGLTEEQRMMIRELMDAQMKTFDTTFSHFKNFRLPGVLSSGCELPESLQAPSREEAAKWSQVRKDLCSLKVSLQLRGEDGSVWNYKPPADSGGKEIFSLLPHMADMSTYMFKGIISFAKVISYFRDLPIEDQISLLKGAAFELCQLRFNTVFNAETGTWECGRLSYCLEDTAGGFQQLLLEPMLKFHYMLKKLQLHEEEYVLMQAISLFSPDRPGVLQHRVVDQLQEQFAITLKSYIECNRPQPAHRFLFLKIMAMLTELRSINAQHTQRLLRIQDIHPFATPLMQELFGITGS
Outline: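 Read-out is fluorescence of labelled reporter cDNA fragments separated by capillary electrophoresis after RT-PCR and HpaI digestion. Source: HepG2 cells carrying PXR-GAL4/UAS reporter constructs, treated 24 h; activity fitted upward relative to DMSO.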

[5] = biological target: human Retinoid X Receptor beta (RXRb), RXRB (gene 6257) (UniProt P28702); experiment: ATG_RXRb_TRANS: Attagene TRANS-FACTORIAL HepG2 Assay for human Retinoid X Receptor beta (RXRb) (AID 2283013)
Chain of human Retinoid X Receptor beta (RXRb), RXRB (gene 6257) (P28702 whole entry, looked up): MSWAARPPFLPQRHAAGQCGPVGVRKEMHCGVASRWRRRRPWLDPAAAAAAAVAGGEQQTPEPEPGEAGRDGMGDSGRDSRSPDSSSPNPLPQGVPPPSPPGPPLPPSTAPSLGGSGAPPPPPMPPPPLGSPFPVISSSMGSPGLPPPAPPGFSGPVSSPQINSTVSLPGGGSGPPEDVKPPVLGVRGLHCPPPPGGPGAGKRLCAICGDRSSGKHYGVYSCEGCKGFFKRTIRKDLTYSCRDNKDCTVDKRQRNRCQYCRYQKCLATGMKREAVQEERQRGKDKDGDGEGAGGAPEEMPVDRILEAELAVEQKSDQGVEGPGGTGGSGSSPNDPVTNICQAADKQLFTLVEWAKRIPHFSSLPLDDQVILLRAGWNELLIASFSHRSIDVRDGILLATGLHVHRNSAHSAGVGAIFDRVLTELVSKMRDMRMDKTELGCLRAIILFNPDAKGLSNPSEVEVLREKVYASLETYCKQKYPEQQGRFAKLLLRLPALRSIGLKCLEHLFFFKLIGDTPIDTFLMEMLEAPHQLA
Outline: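 Multiplexed TRANS reporter assay in HepG2; 24 h dosing; reporter mRNA by RT-PCR/CE fluorescence; gain-of-signal relative to DMSO.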

[6] = biological target: human RAR-related Orphan Receptor gamma (RORg), RORC (gene 6097) (UniProt P51449); experiment: ATG_RORg_TRANS: Attagene TRANS-FACTORIAL HepG2 Assay for human RAR-related Orphan Receptor gamma (RORg) (AID 2283011)
Chain of human RAR-related Orphan Receptor gamma (RORg), RORC (gene 6097) (P51449 whole entry, looked up, the tested form may be a part): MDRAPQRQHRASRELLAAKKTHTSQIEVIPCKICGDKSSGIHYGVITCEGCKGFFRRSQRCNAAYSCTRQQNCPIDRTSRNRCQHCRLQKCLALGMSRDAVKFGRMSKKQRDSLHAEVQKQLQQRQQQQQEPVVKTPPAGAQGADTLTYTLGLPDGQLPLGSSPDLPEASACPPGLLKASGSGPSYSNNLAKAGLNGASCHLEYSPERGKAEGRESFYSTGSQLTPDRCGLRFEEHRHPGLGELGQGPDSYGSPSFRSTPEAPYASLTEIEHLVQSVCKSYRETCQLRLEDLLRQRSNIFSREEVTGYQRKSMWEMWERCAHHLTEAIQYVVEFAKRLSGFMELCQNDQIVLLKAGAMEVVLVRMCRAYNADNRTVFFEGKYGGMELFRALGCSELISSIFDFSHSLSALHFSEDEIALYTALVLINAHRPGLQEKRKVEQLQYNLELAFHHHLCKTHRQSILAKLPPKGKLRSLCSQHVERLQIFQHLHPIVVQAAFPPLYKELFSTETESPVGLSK
Outline: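 Reporter transcripts from a transfected RORg-GAL4 chimera in HepG2 cells were quantified 24 h after dosing by RT-PCR, 6-FAM labelling, HpaI digestion and capillary electrophoresis; increases over DMSO baseline were fitted.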

[7] = biological target: Retinoic acid receptor RXR-alpha (Homo sapiens) (UniProt P19793); experiment: ATG_RXRa_TRANS: Attagene TRANS-FACTORIAL HepG2 Assay for human Retinoid X Receptor alpha (RXRa) (AID 2283012)
Chain of Retinoic acid receptor RXR-alpha (Homo sapiens) (P19793 whole entry, looked up, the tested form may be a part): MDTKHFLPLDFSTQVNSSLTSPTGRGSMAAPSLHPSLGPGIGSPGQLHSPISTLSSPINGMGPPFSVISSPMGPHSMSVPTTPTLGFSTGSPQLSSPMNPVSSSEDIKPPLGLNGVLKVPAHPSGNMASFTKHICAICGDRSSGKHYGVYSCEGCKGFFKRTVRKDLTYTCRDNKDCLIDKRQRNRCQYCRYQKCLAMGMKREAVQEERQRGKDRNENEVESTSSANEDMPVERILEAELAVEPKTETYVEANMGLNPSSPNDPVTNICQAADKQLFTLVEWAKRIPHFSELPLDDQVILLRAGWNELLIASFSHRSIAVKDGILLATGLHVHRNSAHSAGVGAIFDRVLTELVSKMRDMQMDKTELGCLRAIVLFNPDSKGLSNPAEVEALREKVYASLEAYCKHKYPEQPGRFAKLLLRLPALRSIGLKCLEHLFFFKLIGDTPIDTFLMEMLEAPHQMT
Outline: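 Cells (HepG2) carried transiently transfected GAL4-responsive reporter units. Following a 24 h chemical incubation, reporter mRNA induction was read via RT-PCR fragment analysis; DMSO served as negative control and baseline.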

[8] = biological target: human Thyroid Receptor alpha (THRa1), THRA (gene 7067) (UniProt P10827); experiment: ATG_THRa1_TRANS: Attagene TRANS-FACTORIAL HepG2 Assay for human Thyroid Receptor alpha (THRa1) (AID 2283014)
Chain of human Thyroid Receptor alpha (THRa1), THRA (gene 7067) (P10827 whole entry, looked up, the tested form may be a part): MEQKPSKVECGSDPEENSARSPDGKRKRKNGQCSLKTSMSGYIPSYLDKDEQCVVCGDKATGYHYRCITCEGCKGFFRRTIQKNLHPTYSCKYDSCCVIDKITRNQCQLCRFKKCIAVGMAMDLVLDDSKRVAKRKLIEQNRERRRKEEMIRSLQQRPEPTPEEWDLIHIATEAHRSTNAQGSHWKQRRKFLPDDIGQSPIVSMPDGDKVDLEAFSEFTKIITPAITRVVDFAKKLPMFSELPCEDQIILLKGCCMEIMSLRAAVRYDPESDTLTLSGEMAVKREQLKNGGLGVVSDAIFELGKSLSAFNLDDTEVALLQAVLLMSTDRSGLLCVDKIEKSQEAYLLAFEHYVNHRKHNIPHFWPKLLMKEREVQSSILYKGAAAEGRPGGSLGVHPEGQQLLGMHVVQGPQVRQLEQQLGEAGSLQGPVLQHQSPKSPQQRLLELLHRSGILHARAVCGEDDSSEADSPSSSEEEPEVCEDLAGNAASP
Outline: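 Transcripts from GAL4-UAS-driven reporters, measured after 24 h compound exposure by RT-PCR plus capillary electrophoresis of 6-FAM-labeled fragments, were fitted for gain of signal relative to DMSO. Cells: transiently transfected HepG2 expressing NR-Gal4 chimeras.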

[9] = biological target: human RAR-related Orphan Receptor beta (RORb), RORB (gene 6096) (UniProt Q92753); experiment: ATG_RORb_TRANS: Attagene TRANS-FACTORIAL HepG2 Assay for human RAR-related Orphan Receptor beta (RORb) (AID 2283010)
Chain of human RAR-related Orphan Receptor beta (RORb), RORB (gene 6096) (Q92753 whole entry, looked up, the tested form may be a part): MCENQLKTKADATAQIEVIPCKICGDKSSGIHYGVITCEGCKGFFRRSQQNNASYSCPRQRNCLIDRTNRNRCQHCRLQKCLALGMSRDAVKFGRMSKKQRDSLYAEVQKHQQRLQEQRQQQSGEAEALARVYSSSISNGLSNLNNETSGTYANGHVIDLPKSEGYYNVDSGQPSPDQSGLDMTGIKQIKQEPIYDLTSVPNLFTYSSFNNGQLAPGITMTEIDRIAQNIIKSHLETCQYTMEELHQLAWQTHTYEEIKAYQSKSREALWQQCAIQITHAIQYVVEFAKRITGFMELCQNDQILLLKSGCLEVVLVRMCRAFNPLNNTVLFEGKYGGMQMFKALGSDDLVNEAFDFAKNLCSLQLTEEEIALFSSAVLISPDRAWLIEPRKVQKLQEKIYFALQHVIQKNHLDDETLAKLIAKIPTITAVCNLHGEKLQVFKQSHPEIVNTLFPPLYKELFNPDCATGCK
Outline: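 In this TRANS-format test, human HepG2 cells express chimeric NR-Gal4 fusion proteins driving GAL4-UAS reporters. After 24 h dosing, reporter transcripts are measured by fluorescent RT-PCR/capillary electrophoresis, with DMSO as negative control.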

[10] = biological target: human Retinoic Acid Receptor beta (RARb), RARB (gene 5915) (UniProt P10826); experiment: ATG_RARb_TRANS: Attagene TRANS-FACTORIAL HepG2 Assay for human Retinoic Acid Receptor beta (AID 2283004)
Chain of human Retinoic Acid Receptor beta (RARb), RARB (gene 5915) (P10826 whole entry, looked up, the tested form may be a part): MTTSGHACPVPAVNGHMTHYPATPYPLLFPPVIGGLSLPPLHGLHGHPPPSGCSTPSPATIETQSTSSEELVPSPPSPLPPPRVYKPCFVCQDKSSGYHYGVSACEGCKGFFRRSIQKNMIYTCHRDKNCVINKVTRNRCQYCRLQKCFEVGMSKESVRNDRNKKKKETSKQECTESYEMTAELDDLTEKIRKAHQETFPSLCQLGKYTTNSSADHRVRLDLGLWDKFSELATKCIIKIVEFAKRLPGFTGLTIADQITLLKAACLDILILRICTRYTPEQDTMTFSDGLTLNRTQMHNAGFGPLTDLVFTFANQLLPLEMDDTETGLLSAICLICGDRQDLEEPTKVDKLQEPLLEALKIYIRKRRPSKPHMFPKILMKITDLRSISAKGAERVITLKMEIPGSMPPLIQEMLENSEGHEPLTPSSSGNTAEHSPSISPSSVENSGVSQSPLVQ
Outline: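 Induction of reporter mRNA from a chimeric RARb-Gal4 construct was measured by RT-PCR, FAM labelling, HpaI digestion and capillary electrophoresis. Measurements followed 24 h compound treatment of transiently transfected human HepG2 liver cells, with DMSO as baseline.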

[11] = biological target: human Retinoic Acid Receptor gamma (RARg), RARG (gene 5916) (UniProt P13631); experiment: ATG_RARg_TRANS: Attagene TRANS-FACTORIAL HepG2 Assay for human Retinoic Acid Receptor gamma (RARg) (AID 2283009)
Outline: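 HepG2, RARg-GAL4 TRANS system, 24 h exposure; reporter mRNA by RT-PCR + CE fluorescence; increase over DMSO.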

Measured: AC50

O=c1c2ccccc2nnn1CCl
inactive: [1] | [2] | [3] | [5]
active: [4] 5.33 µM

CC(=O)OCC(=O)[C@@]12N=C(C)O[C@@H]1C[C@H]1[C@@H]3CCC4=CC(=O)C=C[C@]4(C)[C@H]3[C@@H](O)C[C@@]12C
inactive: [1] | [3] | [4] | [6] | [8]
active: [7] 16.7 µM | [5] 1.62 µM

O=S1(=O)OC(c2ccc(O)cc2)(c2ccc(O)cc2)c2ccccc21
inactive: [1] | [3] | [4] | [7] | [5] | [8]

c1cc(C(c2ccc(OCC3CO3)cc2)C(c2ccc(OCC3CO3)cc2)c2ccc(OCC3CO3)cc2)ccc1OCC1CO1 (stereo not given)
inactive: [1] | [2] | [3] | [4] | [8]

Cc1ccc(C2OC[C@@H]3OC(c4ccc(C)cc4)O[C@H]([C@H](O)CO)[C@@H]3O2)cc1 (stereo not given in full)
not listed: [5] | [7] | [10] | [11]
inactive: all other assays above

CCC(Cc1ccccc1)(C(=O)c1ccc(N2CCOCC2)cc1)N(C)C (stereo not given)
active: [3] 35.1 µM | [4] 2.42 µM
inactive: [1] | [6] | [7] | [8]

CC(=O)OC1C2(C)CCC(C2)C1(C)C (stereo not given)
inactive: [1] | [3] | [4] | [8]

C=CC(C)(CCC=C(C)C)OC(=O)CC(C)C (stereo not given)
inactive: [1] | [7] | [8]
active: [3] 58.2 µM | [4] 11.8 µM | [5] 30.5 µM

Cc1cccc(N)n1
inactive: [1] | [10] | [4] | [9] | [6] | [7]

O=C1c2ccccc2C(=O)C1c1nc2ccccc2c(Br)c1O
active: [3] 11.5 µM
not listed: [2] | [10] | [11]
inactive: all other assays above

NCCCN1CCN(CCCN)CC1
inactive: [1] | [2] | [9] | [8]

CC(C)c1ccc(C=O)cc1
inactive: [1] | [3] | [4] | [9] | [6] | [8]

C[C@]12CCC(=O)C=C1CC[C@@H]1[C@@H]2C(=O)C[C@@]2(C)[C@H]1CC[C@]2(O)C(=O)CO
inactive: [1] | [3] | [6] | [7] | [5]
active: [4] 26.9 µM

CCCCCCCCCCc1ccccc1
not listed: [2] | [5] | [10] | [11]
inactive: all other assays above

CC(C)=CCC[C@H](C)CCO
inactive: [1] | [3] | [4] | [7] | [8]

Nc1ccc(Oc2ccc(N)c(N)c2)cc1
active: [3] 60.1 µM
inactive: [1] | [4] | [11] | [7] | [5] | [8]
